Measured values from PubChem BioAssay AID1159580 (chemical genetic matrix, 2015).
Out of some 5,500 compounds screened, about 2,000 (36%) were called active. Roughly 18% stayed inconclusive and do not appear here. Cut-off read from the data, not from the text of the source: active = normalized growth mostly below about 0.91 (no sharp cut-off); inconclusive = no clear call, values can overlap the other calls; inactive = mostly above about 0.92. Some of the results follow.

Assay: chemical genetic growth profiling, strain panel (AID 1159580);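 note: tested at 20 µM; growth read once vehicle control cultures reached saturation at 30 °C; 1 = growth at the plate median or of vehicle wells; lower values mean less growth of the strain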
Details: growth OD

Measured: normalized growth

COc1cc2occ(-c3ccccc3)c(=O)c2c(OC)c1C
inactive: S. cerevisiae deletion strains, locus YJR043C, strain POL32, active compounds read low 0.937 | S. cerevisiae deletion strains, locus YJR075W, strain HOC1, active compounds read low 0.908 | S. cerevisiae deletion strains, locus YKL009W, strain mrt4, active compounds read low 0.941 | S. cerevisiae deletion strains, locus YKL068W, active compounds read low 0.965 | S. cerevisiae deletion strains, locus YKL085W, strain MDH1 (second series), active compounds read low 0.952 | S. cerevisiae deletion strains, locus YKL085W, strain MDH1, active compounds read low 0.952 | S. cerevisiae deletion strains, locus YKL160W, strain elf1, active compounds read low 0.969 | S. cerevisiae deletion strains, locus YKL190W, strain CNB1, active compounds read low 0.961 | S. cerevisiae deletion strains, locus YKR026C, strain gcn3, active compounds read low 0.973 | S. cerevisiae deletion strains, locus YKR091W, strain srl3, active compounds read low 0.976 | S. cerevisiae deletion strains, locus YLL001W, strain dnm1, active compounds read low 0.98 | S. cerevisiae deletion strains, locus YLL026W, active compounds read low 0.971 | S. cerevisiae deletion strains, locus YLL041C, strain sdh2, active compounds read low 0.976 | S. cerevisiae deletion strains, locus YLR027C, strain aat2, active compounds read low 0.979 | S. cerevisiae deletion strains, locus YLR039C, strain RIC1, active compounds read low 0.763 | S. cerevisiae deletion strains, locus YLR058C, strain SHM2, active compounds read low 0.951 | S. cerevisiae deletion strains, locus YLR102C, strain apc9, active compounds read low 0.96 | S. cerevisiae deletion strains, locus YLR221C, strain rsa3, active compounds read low 0.979 | S. cerevisiae deletion strains, locus YLR258W, strain gsy2, active compounds read low 0.97 | S. cerevisiae deletion strains, locus YLR262C, strain YPT6, active compounds read low 0.725 | S. cerevisiae deletion strains, locus YLR320W, strain mms22, active compounds read low 0.902 | S. cerevisiae deletion strains, locus YLR330W, strain CHS5, active compounds read low 0.957 | S. cerevisiae deletion strains, locus YLR342W, strain FKS1, active compounds read low 0.968 | S. cerevisiae deletion strains, locus YLR357W, strain rsc2, active compounds read low 0.97 | S. cerevisiae deletion strains, locus YLR370C, strain arc18, active compounds read low 0.962 | S. cerevisiae deletion strains, locus YLR371W, strain rom2, active compounds read low 0.923 | S. cerevisiae deletion strains, locus YLR384C, strain iki3, active compounds read low 0.976 | S. cerevisiae deletion strains, locus YML016C, strain PPZ1, active compounds read low 0.956 | S. cerevisiae deletion strains, locus YML120C, strain ndi1, active compounds read low 0.951 | S. cerevisiae deletion strains, locus YML124C, strain tub3, active compounds read low 0.942 | S. cerevisiae deletion strains, locus YMR058W, strain fet3, active compounds read low 0.97 | S. cerevisiae deletion strains, locus YMR078C, strain ctf18, active compounds read low 0.927 | S. cerevisiae deletion strains, locus YMR125W, strain sto1, active compounds read low 1 | S. cerevisiae deletion strains, locus YMR129W, active compounds read low 0.981 | S. cerevisiae deletion strains, locus YMR205C, strain PFK2, active compounds read low 0.932 | S. cerevisiae deletion strains, locus YMR231W, strain pep5, active compounds read low 0.998 | S. cerevisiae deletion strains, locus YMR263W, strain SAP30, active compounds read low 0.926 | S. cerevisiae deletion strains, locus YMR307W, strain GAS1, active compounds read low 0.665 | S. cerevisiae deletion strains, locus YNL067W, strain RPL9B, active compounds read low 0.95 | S. cerevisiae deletion strains, locus YNL128W, strain TEP1, active compounds read low 0.963 | S. cerevisiae deletion strains, locus YNL153C, strain GIM3, active compounds read low 0.991 | S. cerevisiae deletion strains, locus YNL209W, strain ssb2, active compounds read low 0.988 | S. cerevisiae deletion strains, locus YNL233W, strain BNI4, active compounds read low 0.908 | S. cerevisiae deletion strains, locus YNL248C, strain rpa49, active compounds read low 0.98 | S. cerevisiae deletion strains, locus YNL250W, strain rad50, active compounds read low 0.956 | S. cerevisiae deletion strains, locus YNL271C, strain bni1, active compounds read low 0.937 | S. cerevisiae deletion strains, locus YNL298W, strain CLA4, active compounds read low 0.946 | S. cerevisiae deletion strains, locus YNL322C, strain KRE1 (second series), active compounds read low 0.991 | S. cerevisiae deletion strains, locus YNL322C, strain KRE1, active compounds read low 0.965 | S. cerevisiae deletion strains, locus YNR049C, strain mso1, active compounds read low 0.985 | S. cerevisiae deletion strains, locus YNR052C, strain pop2, active compounds read low 0.933 | S. cerevisiae deletion strains, locus YOL006C, strain TOP1, active compounds read low 0.787 | S. cerevisiae deletion strains, locus YOL012C, strain htz1 0.865 | S. cerevisiae deletion strains, locus YOR001W, strain rrp6, active compounds read low 1 | S. cerevisiae deletion strains, locus YOR061W, strain CKA2, active compounds read low 0.96 | S. cerevisiae deletion strains, locus YOR069W, strain VPS5, active compounds read low 0.968 | S. cerevisiae deletion strains, locus YOR070C, strain gyp1, active compounds read low 0.982 | S. cerevisiae deletion strains, locus YOR080W, strain dia2, active compounds read low 1 | S. cerevisiae deletion strains, locus YOR083W, strain WHI5, active compounds read low 0.965 | S. cerevisiae deletion strains, locus YOR106W, strain vam3, active compounds read low 0.953 | S. cerevisiae deletion strains, locus YOR136W, strain idh2, active compounds read low 0.952 | S. cerevisiae deletion strains, locus YOR144C, strain elg1, active compounds read low 0.946 | S. cerevisiae deletion strains, locus YOR265W, strain rbl2, active compounds read low 0.962 | S. cerevisiae deletion strains, locus YOR270C, strain vph1, active compounds read low 0.801 | S. cerevisiae deletion strains, locus YOR290C, strain snf2, active compounds read low 0.919 | S. cerevisiae deletion strains, locus YOR316C, strain cot1, active compounds read low 0.937 | S. cerevisiae deletion strains, locus YPL051W, strain arl3, active compounds read low 0.942 | S. cerevisiae deletion strains, locus YPL055C, strain LGE1, active compounds read low 0.888 | S. cerevisiae deletion strains, locus YPL078C, strain atp4, active compounds read low 0.956 | S. cerevisiae deletion strains, locus YPL106C, strain sse1, active compounds read low 0.993 | S. cerevisiae deletion strains, locus YPL240C, strain hsp82, active compounds read low 0.969 | S. cerevisiae deletion strains, locus YPL241C, strain CIN2, active compounds read low 0.959 | S. cerevisiae deletion strains, locus YPR119W, strain clb2, active compounds read low 0.959 | S. cerevisiae deletion strains, locus YPR141C, strain kar3, active compounds read low 0.944 | S. cerevisiae deletion strains, locus YPR163C, strain tif3, active compounds read low 0.937 | S. cerevisiae deletion strains, locus YPR167C, strain met16, active compounds read low 0.942 | S. cerevisiae deletion strains, strain wtn01, active compounds read low 0.916 | S. cerevisiae strains, strain wild type, active compounds read low 0.928
active: S. cerevisiae deletion strains, locus YKR001C, strain vps1, active compounds read low 0.855 | S. cerevisiae deletion strains, locus YLR262C, strain YPT6 (second series), active compounds read low 0.766 | S. cerevisiae deletion strains, locus YLR268W, strain sec22, active compounds read low 0.873 | S. cerevisiae deletion strains, locus YLR342W, strain FKS1 (second series), active compounds read low 0.714 | S. cerevisiae deletion strains, locus YLR418C, strain cdc73, active compounds read low 0.788 | S. cerevisiae deletion strains, locus YML032C, strain rad52, active compounds read low 0.898 | S. cerevisiae deletion strains, locus YMR223W, strain ubp8, active compounds read low 0.885 | S. cerevisiae deletion strains, locus YNL071W, strain lat1, active compounds read low 0.819 | S. cerevisiae deletion strains, locus YNL307C, strain MCK1, active compounds read low 0.664 | S. cerevisiae deletion strains, locus YOL147C, strain pex11, active compounds read low 0.923 | S. cerevisiae deletion strains, locus YOR184W, strain ser1, active compounds read low 0.742
